Consider seven compounds from ChEMBL document CHEMBL1961873, “Compounds: GSK PKIS; Assays: Nanosyn kinase panel” (2012).

The subject of test [1] is Tyrosine-protein kinase ABL1 (Homo sapiens), P00519 [T315I]. To be noted: at 1 µM.
Test [2] has as its system Tyrosine-protein kinase ABL1 (Homo sapiens), P00519 [Y253F]. To be noted: at 0.1 µM.
Test [3] shares this test system. To be noted: at 1 µM.
The target of test [4] is Tyrosine-protein kinase ABL1 (Homo sapiens) (UniProt P00519). To be noted: at 0.1 µM.
Test [5] has the same target. Conditions: at 1 µM.
Test [6] deals with ALK tyrosine kinase receptor (Homo sapiens) (UniProt Q9UM73). Conditions: at 0.1 µM.
The target is the same in test [7]. To be noted: at 1 µM.
Test [8] deals with Tyrosine-protein kinase ABL2 (Homo sapiens) (UniProt P42684). Conditions: at 0.1 µM.
Chain of Tyrosine-protein kinase ABL2 (Homo sapiens) (P42684 whole entry): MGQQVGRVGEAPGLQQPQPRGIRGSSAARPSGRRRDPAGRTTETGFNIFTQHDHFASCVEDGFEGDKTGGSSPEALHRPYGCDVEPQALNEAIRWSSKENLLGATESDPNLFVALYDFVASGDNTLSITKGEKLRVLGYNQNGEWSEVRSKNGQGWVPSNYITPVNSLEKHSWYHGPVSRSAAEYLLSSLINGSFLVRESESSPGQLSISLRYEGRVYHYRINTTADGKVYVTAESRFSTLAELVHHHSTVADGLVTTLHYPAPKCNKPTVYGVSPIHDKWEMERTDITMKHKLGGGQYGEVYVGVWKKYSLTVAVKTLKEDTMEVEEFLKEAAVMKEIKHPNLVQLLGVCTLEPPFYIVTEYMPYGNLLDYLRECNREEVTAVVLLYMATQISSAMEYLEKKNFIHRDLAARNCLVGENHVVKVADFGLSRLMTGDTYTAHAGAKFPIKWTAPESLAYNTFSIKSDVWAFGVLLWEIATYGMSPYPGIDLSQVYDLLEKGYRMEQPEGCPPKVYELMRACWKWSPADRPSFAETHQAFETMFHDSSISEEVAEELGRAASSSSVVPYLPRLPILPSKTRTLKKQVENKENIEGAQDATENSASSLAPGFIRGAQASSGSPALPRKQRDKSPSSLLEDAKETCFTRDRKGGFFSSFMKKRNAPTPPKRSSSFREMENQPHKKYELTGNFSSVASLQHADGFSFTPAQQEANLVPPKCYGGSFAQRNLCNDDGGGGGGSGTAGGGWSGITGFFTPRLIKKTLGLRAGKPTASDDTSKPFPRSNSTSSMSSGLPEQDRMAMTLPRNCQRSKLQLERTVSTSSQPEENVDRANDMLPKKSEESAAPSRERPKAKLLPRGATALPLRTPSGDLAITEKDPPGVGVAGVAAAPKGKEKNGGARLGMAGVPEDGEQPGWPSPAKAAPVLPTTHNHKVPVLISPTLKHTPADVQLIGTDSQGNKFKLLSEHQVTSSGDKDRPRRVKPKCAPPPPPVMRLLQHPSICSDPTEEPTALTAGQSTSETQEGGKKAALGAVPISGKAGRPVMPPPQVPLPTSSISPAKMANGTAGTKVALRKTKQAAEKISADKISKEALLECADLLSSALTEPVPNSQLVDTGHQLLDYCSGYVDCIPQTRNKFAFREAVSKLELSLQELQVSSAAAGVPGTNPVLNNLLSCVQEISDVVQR
Test [9] shares this target. Conditions: at 1 µM.
The target of test [10] is Tyrosine-protein kinase receptor UFO (Homo sapiens) (UniProt P30530). To be noted: at 0.1 µM.
Chain of Tyrosine-protein kinase receptor UFO (Homo sapiens) (P30530 whole entry): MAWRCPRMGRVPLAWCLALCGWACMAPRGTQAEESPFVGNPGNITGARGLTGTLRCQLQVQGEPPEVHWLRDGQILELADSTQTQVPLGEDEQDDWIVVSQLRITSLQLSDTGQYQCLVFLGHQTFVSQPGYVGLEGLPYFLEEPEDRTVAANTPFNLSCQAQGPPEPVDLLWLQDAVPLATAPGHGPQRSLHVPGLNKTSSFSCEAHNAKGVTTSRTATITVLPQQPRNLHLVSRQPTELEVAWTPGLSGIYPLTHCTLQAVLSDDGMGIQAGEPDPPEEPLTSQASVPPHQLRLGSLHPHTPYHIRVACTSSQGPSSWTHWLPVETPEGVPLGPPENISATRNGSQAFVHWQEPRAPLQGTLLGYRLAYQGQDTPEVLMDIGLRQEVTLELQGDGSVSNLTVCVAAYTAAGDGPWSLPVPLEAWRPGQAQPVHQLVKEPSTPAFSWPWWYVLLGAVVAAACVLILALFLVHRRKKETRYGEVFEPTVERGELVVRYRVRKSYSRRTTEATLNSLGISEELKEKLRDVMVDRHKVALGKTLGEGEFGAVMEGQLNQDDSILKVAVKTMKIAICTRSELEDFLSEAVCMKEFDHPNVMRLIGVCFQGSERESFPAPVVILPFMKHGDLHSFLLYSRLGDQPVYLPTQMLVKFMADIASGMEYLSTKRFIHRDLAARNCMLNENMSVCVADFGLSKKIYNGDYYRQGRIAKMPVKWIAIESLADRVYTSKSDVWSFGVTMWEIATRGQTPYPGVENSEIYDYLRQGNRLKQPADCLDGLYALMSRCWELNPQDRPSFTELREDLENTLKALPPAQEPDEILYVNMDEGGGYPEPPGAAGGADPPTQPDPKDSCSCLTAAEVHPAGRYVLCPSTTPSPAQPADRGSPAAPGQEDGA
Test [11] shares this target. Conditions: at 1 µM.
Test [12] has as its target Tyrosine-protein kinase Blk (Homo sapiens) (UniProt P51451). Conditions: at 0.1 µM.
Test [13] has the same target. To be noted: at 1 µM.
Test [14] addresses T1, Cytoplasmic tyrosine-protein kinase BMX (Homo sapiens) (UniProt P51813).
T1 sequence (whole entry): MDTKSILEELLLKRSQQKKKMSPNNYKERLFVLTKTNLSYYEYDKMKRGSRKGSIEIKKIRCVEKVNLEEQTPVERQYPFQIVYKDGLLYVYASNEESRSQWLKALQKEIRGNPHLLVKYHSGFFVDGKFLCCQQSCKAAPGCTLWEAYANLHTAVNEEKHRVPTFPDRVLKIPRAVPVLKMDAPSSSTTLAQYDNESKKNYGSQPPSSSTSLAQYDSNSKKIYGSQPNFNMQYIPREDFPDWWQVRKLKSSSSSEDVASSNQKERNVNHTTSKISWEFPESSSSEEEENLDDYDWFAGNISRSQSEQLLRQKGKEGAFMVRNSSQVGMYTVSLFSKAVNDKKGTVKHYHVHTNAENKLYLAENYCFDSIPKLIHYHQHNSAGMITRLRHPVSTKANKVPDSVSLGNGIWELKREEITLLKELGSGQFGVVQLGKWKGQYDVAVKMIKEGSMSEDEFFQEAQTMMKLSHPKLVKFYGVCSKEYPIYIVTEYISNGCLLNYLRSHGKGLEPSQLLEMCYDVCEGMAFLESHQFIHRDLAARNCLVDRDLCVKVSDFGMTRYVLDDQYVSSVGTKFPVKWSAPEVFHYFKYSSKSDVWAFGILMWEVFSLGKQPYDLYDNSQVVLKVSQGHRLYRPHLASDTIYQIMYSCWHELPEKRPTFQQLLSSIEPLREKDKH
Conditions: at 0.1 µM.

Test [15] deals with T1, Cytoplasmic tyrosine-protein kinase BMX (Homo sapiens). Conditions: at 1 µM.
The target in test [16] is Protein-tyrosine kinase 6 (Homo sapiens) (UniProt Q13882). Conditions: at 0.1 µM.
Chain of Protein-tyrosine kinase 6 (Homo sapiens) (Q13882 whole entry, looked up): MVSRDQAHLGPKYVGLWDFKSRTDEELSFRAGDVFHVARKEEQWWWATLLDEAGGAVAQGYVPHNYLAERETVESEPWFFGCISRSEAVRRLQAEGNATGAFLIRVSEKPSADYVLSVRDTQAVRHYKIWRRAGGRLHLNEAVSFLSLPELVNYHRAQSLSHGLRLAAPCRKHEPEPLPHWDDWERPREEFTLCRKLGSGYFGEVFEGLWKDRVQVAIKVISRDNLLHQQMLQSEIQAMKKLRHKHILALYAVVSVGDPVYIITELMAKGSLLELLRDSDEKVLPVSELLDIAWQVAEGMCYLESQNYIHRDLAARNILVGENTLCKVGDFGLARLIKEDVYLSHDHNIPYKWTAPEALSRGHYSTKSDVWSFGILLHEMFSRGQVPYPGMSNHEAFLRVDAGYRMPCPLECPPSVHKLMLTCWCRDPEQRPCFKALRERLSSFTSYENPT
The target is the same in test [17]. Conditions: at 1 µM.
Test [18] addresses Tyrosine-protein kinase BTK (Homo sapiens) (UniProt Q06187). To be noted: at 0.1 µM.
For test [19] the target is unchanged. To be noted: at 1 µM.
Test [20] concerns the target Tyrosine-protein kinase CSK (Homo sapiens) (UniProt P41240). To be noted: at 0.1 µM.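 Note: value given is the averaged percent inhibition of CSK kinase activity, from the GSK PKIS kinase inhibitor set screening panel.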

Chain of Tyrosine-protein kinase CSK (Homo sapiens) (P41240 2-450 limits assumed): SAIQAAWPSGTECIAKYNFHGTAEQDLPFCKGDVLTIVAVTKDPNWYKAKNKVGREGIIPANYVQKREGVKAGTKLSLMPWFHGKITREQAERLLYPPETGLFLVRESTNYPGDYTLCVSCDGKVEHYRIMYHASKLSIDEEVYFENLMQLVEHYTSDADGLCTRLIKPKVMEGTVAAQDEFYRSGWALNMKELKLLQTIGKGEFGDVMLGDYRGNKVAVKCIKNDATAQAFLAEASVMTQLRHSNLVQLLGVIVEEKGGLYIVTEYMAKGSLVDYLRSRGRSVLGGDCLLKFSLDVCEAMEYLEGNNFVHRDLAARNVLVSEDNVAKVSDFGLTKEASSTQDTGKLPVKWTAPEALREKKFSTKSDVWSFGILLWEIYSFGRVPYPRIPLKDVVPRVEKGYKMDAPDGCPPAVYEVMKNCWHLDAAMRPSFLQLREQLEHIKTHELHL
Chain of Tyrosine-protein kinase BTK (Homo sapiens) (Q06187 whole entry): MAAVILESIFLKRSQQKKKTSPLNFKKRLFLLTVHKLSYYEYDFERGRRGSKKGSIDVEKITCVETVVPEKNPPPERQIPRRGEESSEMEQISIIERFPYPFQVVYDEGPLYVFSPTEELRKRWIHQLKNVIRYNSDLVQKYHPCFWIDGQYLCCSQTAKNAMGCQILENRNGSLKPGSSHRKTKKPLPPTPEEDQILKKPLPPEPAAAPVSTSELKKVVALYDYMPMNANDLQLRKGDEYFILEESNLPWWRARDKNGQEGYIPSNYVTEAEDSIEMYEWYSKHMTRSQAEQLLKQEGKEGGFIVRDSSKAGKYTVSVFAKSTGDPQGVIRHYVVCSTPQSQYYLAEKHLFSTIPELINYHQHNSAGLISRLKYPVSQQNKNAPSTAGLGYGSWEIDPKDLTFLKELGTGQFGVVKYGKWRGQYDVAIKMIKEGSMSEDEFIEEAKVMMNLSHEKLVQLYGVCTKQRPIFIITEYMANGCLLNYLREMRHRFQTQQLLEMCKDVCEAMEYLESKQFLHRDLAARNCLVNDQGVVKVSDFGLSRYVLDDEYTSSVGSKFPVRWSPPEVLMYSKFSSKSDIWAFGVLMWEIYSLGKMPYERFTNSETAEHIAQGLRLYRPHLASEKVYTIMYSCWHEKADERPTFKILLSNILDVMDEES
Chain of Tyrosine-protein kinase Blk (Homo sapiens) (P51451 2-505 limits assumed): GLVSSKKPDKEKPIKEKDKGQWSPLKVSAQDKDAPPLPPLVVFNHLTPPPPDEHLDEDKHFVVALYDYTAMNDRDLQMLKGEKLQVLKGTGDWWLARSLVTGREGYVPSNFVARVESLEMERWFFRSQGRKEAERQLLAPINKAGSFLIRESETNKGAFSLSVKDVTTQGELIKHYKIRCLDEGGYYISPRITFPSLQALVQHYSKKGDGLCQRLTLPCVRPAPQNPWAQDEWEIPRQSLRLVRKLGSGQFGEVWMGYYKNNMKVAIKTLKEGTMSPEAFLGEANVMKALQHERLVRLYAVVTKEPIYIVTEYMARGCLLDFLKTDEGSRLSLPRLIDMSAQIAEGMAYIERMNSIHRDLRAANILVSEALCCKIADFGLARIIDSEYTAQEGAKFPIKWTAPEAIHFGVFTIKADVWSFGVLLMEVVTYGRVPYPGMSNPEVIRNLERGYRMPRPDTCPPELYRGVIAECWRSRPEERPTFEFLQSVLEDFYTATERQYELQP

Usually inhibition stands for the change of the read-out against control, counted positive when it falls. Take `NS(=O)(=O)c1ccc(N/N=C2\C(=O)Nc3ccc4ncccc4c32)cc1`: the inhibition was found to be 47.1% in test [1]; 11.6% in [2]; 49.8% in test [3]; 9.91% in [4]; 50.2% in test [5]; 3.06% in test [6]. The inhibition amounted to 16.1% in test [7]; 4.85% in test [8]; 33.7% in [9]; 0.46% in test [10]; 36.8% in test [11]; 8.45% in test [12]. The inhibition in test [13] was 60%; in test [14], 6.88%; in test [15], 25.3%; in test [16], 5.86%; in test [17], 31.9%; in [18], 1.8%. The inhibition worked out at 13% in test [19] and 1.66% in [20].
Turning to `COc1ccc(-c2cc3c(N)ncnc3o2)cc1`, the inhibition in [1] was 2.97%; in [2] it was -0.25%; in test [3], 10.8%; in test [4], 2.28%; in [5], 11.4%; in [6], -1.19%. Further, the inhibition in test [7] was found to be 1.1%; in test [8], 0.1%; in test [9], 5.3%; in test [10] it was 2.44%; in test [11] it was 2.96%; in [12], 0.55%. Moreover, the inhibition in [13] is 4.67%; in test [14], -2.47%; in [15] it was 2.73%; in test [16], 0.01%; in test [17], 2.82%; in test [18] it was -0.13%. Also, the inhibition in test [19] is -0.38%; in test [20] it was -1.51%.
For `O=C(O[C@H]1CN[C@H](C#Cc2cc3ncnc(Nc4ccc(Cc5ccccc5)cc4)c3s2)C1)N1CCOCC1`, the inhibition was 0.76% in test [1]; -1.94% in [2]; 2.37% in test [3]; -0.06% in test [4]; 0.2% in test [5]; 1.1% in test [6]. Besides, the inhibition is 0.46% in test [7]; -0.08% in test [8]; -0.38% in test [9]; -5.65% in test [10]; -7.04% in test [11]; 5.97% in [12]. Besides, the inhibition in [13] is 48.5%; in test [14], 1.38%; in test [15] it was 4.65%; in test [16], -0.08%; in test [17], 18.2%; in [18], -0.44%. In addition, the inhibition in [19] was 1.44%; in [20] it was -1.2%.
For the compound `CCn1c(-c2nonc2N)nc2ccccc21`, the inhibition worked out at 1.53% in test [1]; 3.97% in test [2]; 4.13% in test [3]; 4.4% in test [4]; 6.01% in test [5]; 1.5% in test [6]. Besides, the inhibition is 8.1% in [7]; 4.04% in test [8]; 3% in [9]; -0.67% in test [10]; 0.96% in [11]; 1.38% in [12]. In addition, the inhibition in [13] was 3.02%; in test [14], -0.5%; in test [15], 3.8%; in [16], 4.51%; in [17] it was 3.44%; in test [18], 1.6%. The inhibition in test [19] was 2.63%; in test [20], 2.25%.
Consider `Clc1ccc(-c2nn3ncccc3c2-c2ccnc(Nc3ccccc3)n2)cc1`, for which the inhibition worked out at 30.7% in test [1]; 7.15% in test [2]; 24.5% in test [3]; 3.9% in test [4]; 27.6% in [5]; 2.8% in [6]. Moreover, the inhibition in [7] was 2.67%; in test [8] it was 3.8%; in test [9] it was 18.2%; in [10], -0.26%; in test [11] it was -0.77%; in test [12], 3.97%. Also, the inhibition is 15% in test [13]; -0.61% in test [14]; 13.9% in [15]; 7.5% in test [16]; 40.2% in [17]; 0.8% in test [18]. Also, the inhibition in [19] was 2.63%; in test [20] it was 0.47%.
For `COc1ccc(-c2nn3ncccc3c2-c2ccnc(Nc3ccc4c(c3)OCCO4)n2)cc1`, the inhibition turned out to be 32.3% in test [1]; 2.95% in [2]; 33.3% in [3]; 2.5% in test [4]; 25.8% in [5]; 8.08% in [6]. Also, the inhibition in [7] worked out at 35.2%; in test [8] it was 5.47%; in [9] it was 33.2%; in test [10] it was 1.61%; in test [11], 8.45%; in [12] it was 5.51%. Further, the inhibition came to 39.5% in [13]; 0.12% in test [14]; 8.65% in test [15]; 12% in test [16]; 67.5% in test [17]; 0.65% in test [18]. The inhibition is 3.53% in test [19] and -0.27% in test [20].
`Cc1ccc(O)cc1Nc1ccnc2cc(-c3ccccn3)ccc12`: the inhibition in test [1] is 50.7%; in test [2] it was 95.5%; in [3] it was 98.2%; in test [4], 84.3%; in [5], 89.4%; in test [6], 5.32%. Also, the inhibition is 34.1% in test [7]; 74.3% in test [8]; 95.7% in test [9]; -5.44% in test [10]; -6.05% in test [11]; 12.5% in test [12]. Further, the inhibition was found to be 61.8% in [13]; 19.8% in test [14]; 69.2% in test [15]; 52.5% in [16]; 96.9% in [17]; 4.79% in test [18]. Also, the inhibition in test [19] was 34.5%; in [20], 14.5%.
